CRE-bla Fsk: Cell signaling CRE-BLA (Fsk stim); Potency, µM (highest dose often 38.2 µM), hits mostly activators; CHO CRE-bla reporter (cAMP response element driving beta-lactamase), forskolin EC10, beta-lactamase ratio; hit rate 2.5% among 71,000; AID 662, 2007; active = well fitted activation curve with a large enough effect in the signal ratio, with a control signal flat, not every such curve was filed as active; inconclusive = small, poorly fitted or top-dose-only effect, or effect the other way, or a change in a side signal; the % refers to the signal ratio
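Reporter-gene assay: CHO cells with beta-lactamase behind cAMP responsive elements, co-treated with compound and EC10 NKH 477 for 3 hours at 37 degrees Celsius. Activity came from the 460/530 nm CCF4 emission ratio.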
ERK AVP block: qHTS Assay for Inhibitors of the ERK Signaling Pathway using a Homogeneous Screening Assay; Potency, µM (series often up to 57.5 µM), hits mostly inhibitors; hit rate 0.99% among 72,000; HEK293-V1b, vasopressin-stimulated pERK AlphaScreen; note: nearly all actives have a fitted effect of over 55% in size
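qHTS, compounds titrated on V1b-expressing HEK293 cells. Preincubation 30 min at 37C, vasopressin 25 nM for 5 min, lysis 10 min, bead incubation 5 hr at room temperature.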
HEK293 cAMP cs: qHTS Assay for Agonists of the Thyroid Stimulating Hormone Receptor: Activators of Intracellular cAMP Concentrations in Parental HEK 293. Potency, µM (top dose mostly 57.1 µM), hits mostly activators. AID 938, 2007. hit rate 2.5% among 73,000. parental HEK293 CNG cAMP sensor, membrane potential fluorescence; note: nearly all actives have a fitted effect of over 55% in size
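Parental HEK 293 cells stably expressing a modified CNG channel (no TSHR) report cAMP rise as membrane depolarization. Membrane potential dye with 100 uM RO 20-1724 was loaded for 60 min at room temperature, then compound added for 30 min; fluorescence read at 590 nm.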
IkB sig inh: IkB Signaling | ABC-DLBCL IkBa-CBG/CBR dual luciferase ratio, 4 h; response scale: scaled: untreated 0%, proteasome inhibitor 100% | Potency, µM (series often up to 57.1 µM) | hit rate 0.04% among 110,000; active = well fitted curve in the direction sought with a large enough effect in the signal ratio, not every such curve was filed as active; inconclusive = small, poorly fitted or top-dose-only effect, or a change in a side signal; the % refers to the signal ratio;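 note: the direction sought is a rising ratio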
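Luminescence ratio of IκBα-fused green versus native red beetle luciferase in OCI-Ly3 cells, 4 h post-doxycycline with compound; red signal alone, scaled from basal (0%) to zero light (-100%), flagged nonspecific or cytotoxic effects.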
TSHR agonist: qHTS Assay for Agonists of the Thyroid Stimulating Hormone Receptor | AID 926, 2007 | HEK293-CNG-TSHR cells (CNG channel as cAMP sensor), membrane potential dye, cAMP | Thyrotropin receptor (Homo sapiens), P16473 | Potency, µM (titrated, usually from 57.1 µM), actives largely listed as activators | hit rate 0.48% among 73,000; active = well fitted activation curve with a large enough effect in the main read-out, with a control signal flat, not every such curve was filed as active; inconclusive = small, poorly fitted or top-dose-only effect, or a change in a side signal; inactive = no such curve, though single readings can be large or run the other way; reference of the percent scale not stated here;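 note: the control signal comes from parental cells without the receptor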
Target sequence (P16473 whole entry, looked up): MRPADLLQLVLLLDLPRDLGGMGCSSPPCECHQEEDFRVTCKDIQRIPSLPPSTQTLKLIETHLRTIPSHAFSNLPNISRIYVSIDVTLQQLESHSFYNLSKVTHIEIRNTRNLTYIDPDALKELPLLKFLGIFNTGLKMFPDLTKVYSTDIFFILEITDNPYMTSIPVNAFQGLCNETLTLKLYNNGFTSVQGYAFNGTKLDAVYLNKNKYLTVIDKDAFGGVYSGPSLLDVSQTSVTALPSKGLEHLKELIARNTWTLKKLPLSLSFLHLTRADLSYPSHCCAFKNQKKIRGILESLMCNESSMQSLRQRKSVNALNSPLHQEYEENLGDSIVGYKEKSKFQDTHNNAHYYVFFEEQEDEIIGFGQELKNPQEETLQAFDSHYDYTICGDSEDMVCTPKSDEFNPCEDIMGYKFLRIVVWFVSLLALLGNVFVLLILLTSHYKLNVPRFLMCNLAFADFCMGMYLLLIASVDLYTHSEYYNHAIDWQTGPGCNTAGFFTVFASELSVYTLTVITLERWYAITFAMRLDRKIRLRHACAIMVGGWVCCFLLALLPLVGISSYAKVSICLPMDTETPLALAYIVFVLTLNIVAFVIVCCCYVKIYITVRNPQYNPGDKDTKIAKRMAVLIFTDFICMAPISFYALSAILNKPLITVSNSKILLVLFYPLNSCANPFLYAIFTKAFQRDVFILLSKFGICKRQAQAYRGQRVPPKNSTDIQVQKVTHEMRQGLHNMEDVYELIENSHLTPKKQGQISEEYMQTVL
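cAMP rise detected as CNG-channel membrane depolarization by fluorescent dye (emission 590 nm), 30 min after compound, following 60 min dye loading containing 100 uM RO 20-1724 at room temperature. Cells: TSHR/CNG HEK 293, with parental CNG HEK 293 as control.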
A number is an active result; – = inactive; ? = inconclusive; · = not tested or not shown; [ ] = remark or other dose. Compounds with a hit are over-represented: about 3.6% of the library has one in this group of screens. Unless noted, calls come from the whole dose curve; as a rule, active = well fitted curve in the direction sought with a large enough effect; inconclusive = small, poorly fitted or top-dose-only effect, or another doubt; inactive = no such curve, though single readings can be large; an effect the other way counts as inactive or inconclusive.

SMILES | CRE-bla Fsk | ERK AVP block | HEK293 cAMP cs | IkB sig inh | TSHR agonist
CCNc1ncc2nc(-c3cccs3)c(=O)n(CCC#N)c2n1 | ? | 5µM | – | –[11.4 µM] | –
CCOc1ccc(-c2nn3c(-c4ccccc4)nnc3s2)cc1 | – | – | ? | – | ?
Cc1nn(-c2ccccc2)c2nc(C3CC3)cc(C(=O)NCc3ccccc3Cl)c12 | · | · | · | – | ·
Cc1c(Cl)cccc1Nc1nc2ccc(C(=O)c3ccccc3)cc2n2cnnc12 | · | · | · | – | ·
Cc1cc(C)c2c(CC(=O)NCc3ccco3)coc2c1 | – | – | – | – | 32µM
Cc1oc(-c2ccc(F)cc2)cc1-c1nn2c(-c3ccoc3C)nnc2s1 | ? | ? | 16µM | – | ?
c1ccc(-c2nc(N3CCCCCC3)nc(-n3ccnc3)n2)cc1 | – | – | – | – | 4µM
CC(C)CC(NC(=O)C1CCC(C)CC1)C(=O)N1CCN(c2ccccn2)CC1 (stereo unspecified) | – | – | – | – | –
CCCC[C@@H]1C[C@H]1C(NC(=O)c1ccccc1)c1ccc(Cl)cc1 (stereo partly specified) | – | – | ? | · | ?
CCN(CC)c1ccc(-n2c(C)c(C(C)=O)c(C(C)=O)c2C)cc1 | – | – | 16µM | – | ?
COc1cc(C(=O)NCc2cn3cccc(C)c3n2)cc(OC)c1OC | 12.6µM | · | – | – | –
CN(C)S(=O)(=O)c1cccc(C(=O)Nc2cc(Cl)ccc2O)c1 | – | – | – | ? | –
O=c1c(-c2ccc(F)cc2)nc2cnc(Nc3ccccc3)nc2n1C[C@H]1CCCO1 | 0.251µM | – | – | –[11.4 µM] | –
COc1ccc(Cn2nnnc2C(C(C)C)N2CCN(c3ccccc3OC)CC2)cc1 (stereo unspecified) | – | – | 13µM | – | ?
CCn1c2ccccc2c2nnc(SCC(=O)NCCOC)nc21 | ? | – | – | – | –
OC(CCN1CCOCC1)(c1ccc(Cl)cc1)C1CCCCC1 (stereo unspecified) | ? | – | 15.8µM | – | ?
O=P(O)(O)O | – | – | – | – | –
COc1cccc(-c2ccc3ncnc(NCc4cnc(C)cn4)c3c2)c1 | – | – | – | –[11.4 µM] | –
O=C(c1nn(Cc2ccccc2)c(=O)c2ccccc12)N1CCN(c2ccccn2)CC1 | ? | – | 4µM | ? | ?
CC1(C)Cc2cccc(OCC(=O)Nc3ccccc3N3CCOCC3)c2O1 | ? | – | 20µM | ? | ?
COc1ccc2[nH]c(=O)c(CN(C3CCCCC3)C(c3nnnn3Cc3ccco3)C(C)C)cc2c1 (stereo unspecified) | – | – | – | 7.9µM | –
Cn1c(=O)[nH]c(=O)c2c1nc(CN1CCN(c3cccc(Cl)c3)CC1)n2CCc1ccccc1 | 13µM | – | ? | – | ?
O=C(Cn1nc(Cc2cccnc2)c2ccccc2c1=O)N1CCN(c2ccccn2)CC1 | – | – | – | – | –
CCNc1ncc2nc(-c3cn(C)c4ccccc34)c(=O)n(CCC#N)c2n1 | 4µM | – | –[2.29 µM] | –[11.4 µM] | –
COc1ccccc1NC(=O)N(Cc1ccc2c(c1)OCO2)Cc1nc2ccccc2c(=O)[nH]1 | ? | – | ? | – | ?
SMILES | CRE-bla Fsk | ERK AVP block | HEK293 cAMP cs | IkB sig inh | TSHR agonist
CCCCC(=O)N(c1ccc(OCC)cc1)C1C=CS(=O)(=O)C1 (stereo unspecified) | – | – | – | – | –[11.4 µM]
COCCn1c(=O)c(-c2ccc(OC)cc2)nc2cnc(N3CCNCC3)nc21 | ? | – | ? | –[11.4 µM] | ?
COCCn1c(SCC(=O)N2CCCc3ccccc32)nnc1-c1ccco1 | ? | – | – | – | –
O=C(NCCc1c[nH]c2ccccc12)[C@@H]1C[C@H]1[C@@H](NP(=O)(c1ccccc1)c1ccccc1)c1ccccc1 | – | – | – | · | –
COc1cc(-c2nn3c(-c4ccccc4)nnc3s2)cc(OC)c1OC | 4µM | – | – | – | –
CCn1c(=O)cc(SCC(=O)N2CCN(c3ccccc3OC)CC2)c2ccccc21 | ? | 25µM | – | ? | –
N#Cc1c(-c2cccs2)cc(-c2cccnc2)nc1N | 4µM | – | – | – | –
Nc1ccn([C@H]2CC[C@@H](CO)O2)c(=O)n1 | – | 25µM | – | – | –
COc1ccc(-c2cc(C(=O)N3CCN(c4ccccn4)CC3)c3ccccc3n2)cc1 | ? | 10µM | – | ? | ·
N#CCSc1nc2c(c(C3CC=CCC3)c1C#N)CCC2 (stereo unspecified) | ? | – | 10µM | ? | ?
O=C(CCN1C(=O)COc2ccccc21)NCc1cccnc1 | – | – | – | – | –
COc1ccc(C)cc1NC(=O)CN(Cc1nnc(-c2ccc(Cl)cc2)o1)C1CCCC1 | – | – | 16µM | ? | ?
O=C(c1ccccc1)N(Cc1ccc(F)cc1)C1CCS(=O)(=O)C1 (stereo unspecified) | – | – | – | – | –
CCC(c1nnnn1Cc1ccco1)N(Cc1cc2cc(C)cc(C)c2[nH]c1=O)CC1CCCO1 (stereo unspecified) | – | – | 20µM | ? | ?
Cn1c(C(=O)N2CCN(C(=O)c3ccco3)CC2)cc2c(=O)n(C)c3ccccc3c21 | 4µM | – | – | – | –
Nc1nc(CSc2nc3ccccc3[nH]2)nc(N2CCOCC2)n1 | 10µM | – | – | – | –
CCn1ncc(Br)c1C(=O)Nc1ccc(Cl)cn1 | ? | – | – | – | –
C=C(C)C1Cc2c(ccc(C(=O)O)c2O)O1 (stereo unspecified) | · | – | · | · | ·
O=c1c(-c2cccs2)nc2cnc(N3CCOCC3)nc2n1Cc1ccc(F)cc1 | ? | – | – | –[11.4 µM] | –
COCCn1c(=O)c(-c2ccccc2)nc2cnc(Oc3ccc(OC)cc3)nc21 | ? | ? | ? | –[11.4 µM] | ?
COc1cc(-c2nnc3sc(-c4ccncc4)nn23)cc(OC)c1OC | 2µM | – | – | – | –[11.4 µM]
Cn1c(CSc2nc3ccc(Br)cc3[nH]2)nc2ccccc21 | ? | 20µM | – | ? | –
Cc1cc(C)nc(SCNC(=O)c2ccc(F)cc2)n1 | ? | – | – | – | –
CCOC(=O)c1[nH]c2c(c1C)C(=O)CC(c1ccco1)C2 (stereo unspecified) | 1µM | – | 32µM | ? | ?
N#Cc1nc(-c2cccs2)oc1N1CCN(c2ccccc2)CC1 | ? | – | 20µM | – | ?
SMILES | CRE-bla Fsk | ERK AVP block | HEK293 cAMP cs | IkB sig inh | TSHR agonist
COc1ccccc1CCn1c(=O)c(-c2ccc(F)c(F)c2)nc2cncnc21 | 10µM | ? | ? | –[11.4 µM] | ?
Clc1ccc2nc3ccccn3c2c1 | – | – | – | – | –
c1nc(N2CCC3(CC2)OCCO3)c2c3c(sc2n1)CCCC3 | ? | 32µM | ? | ? | ?
Cc1nn(Cc2nc(-c3cccs3)no2)c(C)c1Br | – | – | – | – | ·
CCc1cc(=O)oc2cc(OCC(=O)N3CCc4ccccc43)ccc12 | – | – | – | – | –
COc1ccccc1CNC(=O)CSc1ncc2c(n1)-c1ccccc1N(Cc1ccc(C)cc1)S2(=O)=O | · | · | · | – | ·

Source: PubChem
